Inconclusive results are not listed. Activity calls are given as the source filed them. Unless noted, the call rests on the fitted dose curve; in most records, active means well fitted curve in the direction sought with a large enough effect; inconclusive means small, poorly fitted or top-dose-only effect, or another doubt; inactive means no such curve, though single readings can be large; an effect the other way counts as inactive or inconclusive.
How the values were obtained:
[1] = target: Lysosomal acid glucosylceramidase (Homo sapiens) (UniProt P04062); assay: Glucocerebrosidase-p2 (AID 348; in the data active means potency below about 10 µM; further: potency means the concentration at half of the fitted maximal effect); conditions: purified GBA, blue fluorogenic substrate, 40 min
Outline: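 Compounds titrated from 0.6 nM upwards against 0.2 nM enzyme in pH 5.9 citric acid/KH2PO4, taurocholate, tween-20; blue fluorogenic substrate 80 uM, 40 min room temperature, stopped and read Ex 365/Em 440 for AC50.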

[2] = AP1 Signaling Pathway (AID 357; active means well fitted curve in either direction with a large enough effect, not every such curve was filed as active;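 further: ME-180 reporter cells stimulated with EGF at its EC50 level; on the % scale 0 is the no-effect control and ±100 the full control effect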); conditions: ME-180 AP-1-bla reporter, EGF-induced, beta-lactamase ratio, 5 h; at 7.69 µM (top of the series) unless noted
Outline: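 Modulation of EGF-driven AP-1 transcription was assessed with a beta-lactamase reporter in ME-180 cells. Compound and EC50 EGF were co-incubated 5 hours at 37 °C before 2.5-hour CCF4 loading at room temperature and dual-emission reading.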

[3] = target: Cytochrome P450 1A2 (Homo sapiens) (UniProt P05177); assay: p450-cyp1a2 (AID 410; calls by dose curve; further: potency means the concentration at half of the fitted maximal effect;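 on activity change, negative = inhibition: -100% = full effect of reference inhibitor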); conditions: recombinant CYP1A2, luciferin-ME demethylation, luminescence; series mostly up to 57 µM
Outline: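 Inhibition was calculated relative to 57 uM furafylline (full inhibition). The reaction used human CYP1A2 at 20nM with Luciferin-ME at its Km, 100uM, driven by an NADPH-regenerating system for 60 min at room temperature.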

[4] = Stat Signaling Pathway (AID 446; active means well fitted curve in either direction with a large enough effect, not every such curve was filed as active;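 further: ME-180 cervical cancer cells given 40 pM IL-6 alongside compound; SIE-controlled beta-lactamase reporter measured as 460/530 nm FRET emission ratio; on the % scale 0 is the no-effect control and ±100 the full control effect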); conditions: ME-180 SIE beta-lactamase reporter, IL-6 stimulated, 5 h; at 7.69 µM (top of the series) unless noted
Outline: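 ME-180 cells carrying a SIE-driven beta-lactamase reporter are stimulated with 40 pM IL-6 for 5 h at 37C in the presence of compound. The 460/530 nm FRET substrate ratio is read after 2.5 h at RT. Data are normalised to 300 pM IL-6 and to 125 nM JAK inhibitor controls.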

[5] = target: Glucocorticoid receptor (Homo sapiens) (UniProt P04150); assay: GR-EFC Redistribution (AID 451; calls by dose curve; further: potency means the concentration at half of the fitted maximal effect); conditions: CHO-K1 GR-EFC translocation, beta-gal luminescence, 2 h
Outline: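 Translocation of GR-ED fusion to nuclear EA restores b-gal, read by luminescence after 1 h room-temperature detection. Engineered CHO-K1 biosensor cells, 1,000/well, exposed 2 h at 37 C to titrations up to 46 uM final.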

[6] = target: Mitogen-activated protein kinase 10 (Mus musculus) (UniProt Q61831); assay: JNK3 AlphaScreen Assay (AID 530; active means well fitted curve in either direction with a large enough effect, not every such curve was filed as active;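 further: kinase came from lysate of stimulated human HepG2 cells; signal reports phosphorylation of biotinylated GST-cJun 1-79 at Ser73 with 10 µM ATP; on the % scale 0 is the no-effect control and ±100 the full control effect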); conditions: JNK3 lysate, c-Jun phosphorylation; series mostly up to 57.1 µM
Outline: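 Room-temperature AlphaScreen kinase assay; pre-activated HepG2 lysate as JNK3 source, biotin-GST-cJun(1-79) substrate, 10 uM ATP, compound 15 min preincubation.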

[7] = target: 3',5'-cyclic-AMP phosphodiesterase 4B (Homo sapiens) (UniProt Q07343); assay: qHTS Assay for Inhibitors of PDE-IV (AID 607; active means well fitted activation curve with a large enough effect in the main read-out, with a control signal flat, not every such curve was filed as active; further: % of control where 0% means no effect); conditions: HEK293 ACTOne CNG channel cells, membrane potential fluorescence; series mostly up to 22.9 µM
Outline: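 HEK293 ACTOne cells with CNG channel (1000/well), endogenous PDE4; membrane potential dye, compounds up to 22.9 uM final. Fluorescence Ex 535/Em 590; RO 20-1724 (100 uM final) as reference.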

[8] = target: Cytochrome P450 3A4 (Homo sapiens) (UniProt P08684); assay: qHTS Assay for Activators of Cytochrome P450 3A4 (AID 885); conditions: recombinant CYP3A4, Luciferin-PPXE luminescence, 60 min; series mostly up to 57.1 µM; further: nearly all actives have a fitted effect of over 65% in size; further: potency means the concentration at half of the fitted maximal effect
Outline: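 Human CYP3A4 (20 nM) with Luciferin-PPXE at 25 uM (its KM) in 200 mM KPO4; 10 min compound preincubation, then NADPH regeneration and 60 min reaction at RT. Luciferin read by luminescence; normalized to 57 uM ketoconazole full inhibition.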

[9] = target: Cytochrome P450 2C19 (Homo sapiens) (UniProt P33261); assay: qHTS Assay for Inhibitors and Substrates of Cytochrome P450 2C19 (AID 899); conditions: recombinant CYP2C19, luciferin-H EGE luminescence; series mostly up to 57.1 µM; further: potency means the concentration at half of the fitted maximal effect; nearly all actives have a fitted effect of over 60% in size
Outline: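 Reactions contain 5nM enzyme, 10uM Luciferin-H EGE (KM) and 50mM KPO4; compound preincubates 10 min at 37C, NADPH regeneration starts turnover for 60 min. Luminescence after detection reagent gives activity.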

[10] = qHTS Assay for Lipid Storage Modulators (AID 1519; calls by dose curve); conditions: Drosophila S3 cells, BODIPY lipid droplet/cell ratio, laser cytometry, cells loaded with oleic acid; for activity change, negative = inhibition: at 57.5 µM (top of the series)
Outline: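 Cells seeded at 5,000 per well were treated with compounds over a concentration series and loaded with oleic acid (400 uM, as added). Lipid droplet fluorescence (488 nm excitation, 500-530 nm channel) was read by laser-scanning cytometry and normalized to 20 uM Triacsin C.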

[11] = Primary qHTS for small molecule stabilizers of the endoplasmic reticulum resident proteome: Secreted ER Calcium Modulated Protein (SERCaMP) assay (AID 1508630); conditions: SH-SY5Y GLuc-SERCaMP (Gaussia luciferase released on ER calcium loss) secretion, thapsigargin, luminescence; series mostly up to 38.4 µM; further: on the % scale 0 is the no-effect control and ±100 the full control effect
Outline: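 GLuc-SERCaMP-expressing SH-SY5Y cells, pretreated 16 h with compound, are challenged with thapsigargin to empty ER calcium stores; after 4 h, coelenterazine is added directly to the medium and luminescence is imaged.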

[12] = target: Cytochrome P450 2D6 (Homo sapiens) (UniProt P10635); assay: qHTS Assay for Inhibitors and Substrates of Cytochrome P450 2D6 (AID 891); conditions: recombinant CYP2D6, luciferin-ME EGE luminescence; series mostly up to 57.1 µM; further: potency means the concentration at half of the fitted maximal effect; nearly all actives have a fitted effect of over 60% in size
Outline: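 Human CYP2D6 (5 nM) with 30 uM Luciferin-ME EGE (at Km) in 100 mM KPO4, compound preincubated 10 min, then NADPH regeneration system for 60 min at room temperature. Luciferin read by luminescence; normalized to 1.43 uM quinidine.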

[13] = NFAT Signaling Pathway (AID 444; active means well fitted curve in either direction with a large enough effect, not every such curve was filed as active); conditions: Jurkat NFAT-bla M1, carbachol, beta-lactamase ratio, 5 h; at 7.69 µM (top of the series) unless noted
Outline: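 Read-out: CCF4 FRET ratio (460 nm/530 nm) after 1 h RT dye loading, used for %activity and AC50 from titration series. Cells: Jurkat NFAT-β-lactamase/M1 line, treated with compound plus 1 uM carbachol for 5 h, 37 °C.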

[14] = target: Glucocorticoid receptor (Homo sapiens) (UniProt P04150); assay: GR-GFP Redistribution (AID 450;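 active means compounds whose dose series gives a full or clear partial fitted curve of increased nuclear translocation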; further: potency means the concentration at half of the fitted maximal effect); conditions: U2OS GR-GFP nuclear translocation, laser cytometry, 2 h
[15] = Confirmation and Secondary Assay for Modulators of Hemoglobin Beta Chain Splicing at IVS2 654 locus (AID 910); conditions: HeLa EGFP-654 splicing reporter, GFP fluorescence, 48 h; series mostly up to 38.3 µM;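 further: HeLa cells stably carrying EGFP split by mutant beta-globin IVS2-654 intron; per-well total GFP intensity by laser scanning cytometry after 2-day treatment; % of control where 0% means no effect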
Outline: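 Readout: per-well total peak green fluorescence (488 nm ex, 500–520 nm em) from objects 5–250 µm, reflecting correct splicing of an EGFP-654 reporter. Compounds were applied for 2 days at 37 °C to overnight-plated HeLa EGFP-654 cells; controls were DMSO and 500 nM IVS2-654 PNA.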

[16] = Confirmation and Secondary Assay for Modulators of Hemoglobin Beta Chain Splicing at IVS2 705 locus (AID 930); conditions: HeLa EGFP-705 splicing reporter, GFP fluorescence, 48 h; series mostly up to 38.3 µM;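 further: HeLa cells stably expressing the EGFP-705 splicing reporter; GFP fluorescence per well restored by corrected splicing of the IVS2-705 intron in EGFP; % of control where 0% means no effect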
Outline: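 First, HeLa EGFP-705 cells are seeded at 500/well in Optimem with 2% FCS and left overnight. Next, compound or DMSO is added for 2 days. Finally wells are laser-scanned and total peak GFP intensity scored.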

[17] = target: Ubiquitin carboxyl-terminal hydrolase 1 (Homo sapiens) (UniProt O94782); assay: Inhibitors of USP1/UAF1: Pilot qHTS (AID 504865); conditions: purified USP1/UAF1, Ub-rhodamine cleavage fluorescence; series mostly up to 54.9 µM;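 further: rhodamine fluorescence freed from ubiquitin-rhodamine substrate followed over time; top concentration of the series differs between compounds; on the % scale 0 is the no-effect control and ±100 the full control effect; nearly all actives have a fitted effect of over 35% in size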
Outline: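 Deubiquitinase activity followed as kinetic rhodamine fluorescence release from 150 nM Ub-Rho. 1 nM USP1/UAF1 with compound, after 15 min room-temperature preincubation, in HEPES pH 7.8 buffer containing TCEP, EDTA, BSA and Tween-20.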

[18] = qHTS Assay for Identification of Small Molecule Agonists for Hypoxia Response Element Signaling Pathway (AID 914; active means well fitted activation curve with a large enough effect in the signal ratio, with a control signal flat, not every such curve was filed as active; the % refers to the signal ratio; further: % of control where 0% means no effect); conditions: ME-180 (cervical carcinoma) HRE-bla reporter, beta-lactamase ratio, CoCl2, 17 h; activation: stronger effect = higher value
Outline: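 Positive modulation of EC50 CoCl2-induced hypoxia response element signaling is measured in ME-180 cells with a beta-lactamase reporter. Compounds are titrated, incubation runs 17 hours, and %Activity derives from the blue/green ratio.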

[19] = target: Cytochrome P450 2C9 (Homo sapiens) (UniProt P11712); assay: qHTS Assay for Inhibitors and Substrates of Cytochrome P450 2C9 (AID 883); conditions: recombinant CYP2C9, luciferin-H luminescence, 60 min; series mostly up to 57.1 µM; further: potency means the concentration at half of the fitted maximal effect; nearly all actives have a fitted effect of over 60% in size
Outline: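 Turnover of Luciferin-H (100uM, KM) by 10nM human CYP2C9 was measured over 60 min at 37C with NADPH regeneration; inhibitors and some substrates reduce luminescence. Data normalized to sulphaphenazole 57uM.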

[20] = target: Cytochrome P450 3A4 (Homo sapiens) (UniProt P08684); assay: qHTS Assay for Inhibitors and Substrates of Cytochrome P450 3A4 (AID 884); conditions: recombinant CYP3A4, Luciferin-PPXE luminescence; series mostly up to 57.1 µM; further: on the % scale 0 is the no-effect control and ±100 the full control effect; nearly all actives have a fitted effect of over 50% in size
Outline: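 20 nM human CYP3A4 with 25 uM Luciferin-PPXE (at KM) in 200 mM KPO4, preincubated 10 min with compound; NADPH regeneration started a 60 min RT reaction. Luciferin detected by luminescence, normalized to 57 uM ketoconazole as full inhibition.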

[21] = measured here: cell count channel max response
[22] = measured here: lipid channel max response

Sequence of Glucocorticoid receptor (Homo sapiens) (P04150 whole entry, looked up, the tested form may be a part): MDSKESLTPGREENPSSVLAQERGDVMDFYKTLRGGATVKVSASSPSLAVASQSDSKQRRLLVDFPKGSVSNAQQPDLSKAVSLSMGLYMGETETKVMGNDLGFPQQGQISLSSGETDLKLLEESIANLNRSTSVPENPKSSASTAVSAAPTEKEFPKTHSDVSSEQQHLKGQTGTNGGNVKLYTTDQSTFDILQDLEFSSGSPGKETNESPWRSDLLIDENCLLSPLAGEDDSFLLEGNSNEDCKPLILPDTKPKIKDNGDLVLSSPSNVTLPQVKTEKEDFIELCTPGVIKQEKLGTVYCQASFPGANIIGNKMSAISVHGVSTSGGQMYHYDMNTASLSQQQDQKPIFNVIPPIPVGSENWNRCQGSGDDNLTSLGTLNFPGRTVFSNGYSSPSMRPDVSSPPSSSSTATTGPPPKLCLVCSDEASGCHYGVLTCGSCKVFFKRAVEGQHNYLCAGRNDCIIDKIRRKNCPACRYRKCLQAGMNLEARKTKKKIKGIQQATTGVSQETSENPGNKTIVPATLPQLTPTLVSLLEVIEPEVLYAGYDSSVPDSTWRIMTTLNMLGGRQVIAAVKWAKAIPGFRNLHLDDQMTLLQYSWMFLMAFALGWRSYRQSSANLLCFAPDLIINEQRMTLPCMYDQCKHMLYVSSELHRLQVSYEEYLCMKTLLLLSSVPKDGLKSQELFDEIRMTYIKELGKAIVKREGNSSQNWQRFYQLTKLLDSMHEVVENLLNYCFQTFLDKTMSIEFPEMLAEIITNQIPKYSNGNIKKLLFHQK
Sequence of Cytochrome P450 3A4 (Homo sapiens) (P08684 whole entry, looked up): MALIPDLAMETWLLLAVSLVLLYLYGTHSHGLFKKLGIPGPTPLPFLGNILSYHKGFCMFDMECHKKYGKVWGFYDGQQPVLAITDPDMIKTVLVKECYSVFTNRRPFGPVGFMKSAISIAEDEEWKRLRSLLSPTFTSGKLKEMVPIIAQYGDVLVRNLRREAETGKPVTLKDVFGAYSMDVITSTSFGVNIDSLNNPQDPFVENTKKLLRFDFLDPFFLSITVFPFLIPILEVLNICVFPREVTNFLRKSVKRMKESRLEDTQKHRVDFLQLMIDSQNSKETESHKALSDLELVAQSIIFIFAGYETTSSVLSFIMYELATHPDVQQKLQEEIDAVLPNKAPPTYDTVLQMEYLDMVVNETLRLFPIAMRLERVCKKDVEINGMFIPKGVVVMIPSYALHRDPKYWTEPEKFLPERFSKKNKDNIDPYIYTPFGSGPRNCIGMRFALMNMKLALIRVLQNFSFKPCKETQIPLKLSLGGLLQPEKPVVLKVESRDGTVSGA
Sequence of Cytochrome P450 1A2 (Homo sapiens) (P05177 whole entry, looked up): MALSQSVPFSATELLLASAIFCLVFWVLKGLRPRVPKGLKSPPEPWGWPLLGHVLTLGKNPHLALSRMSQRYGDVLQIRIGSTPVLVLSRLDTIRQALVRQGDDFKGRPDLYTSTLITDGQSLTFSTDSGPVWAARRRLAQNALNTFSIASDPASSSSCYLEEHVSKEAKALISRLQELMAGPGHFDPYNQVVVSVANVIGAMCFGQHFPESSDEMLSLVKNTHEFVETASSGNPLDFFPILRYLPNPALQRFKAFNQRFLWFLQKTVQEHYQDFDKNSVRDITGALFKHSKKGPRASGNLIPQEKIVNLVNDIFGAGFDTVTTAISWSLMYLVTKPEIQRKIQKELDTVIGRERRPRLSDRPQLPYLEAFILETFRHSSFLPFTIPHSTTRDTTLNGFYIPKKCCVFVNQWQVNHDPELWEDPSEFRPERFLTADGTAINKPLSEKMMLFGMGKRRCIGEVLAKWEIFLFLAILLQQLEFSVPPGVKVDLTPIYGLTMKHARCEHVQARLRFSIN
Sequence of 3',5'-cyclic-AMP phosphodiesterase 4B (Homo sapiens) (Q07343 whole entry, looked up): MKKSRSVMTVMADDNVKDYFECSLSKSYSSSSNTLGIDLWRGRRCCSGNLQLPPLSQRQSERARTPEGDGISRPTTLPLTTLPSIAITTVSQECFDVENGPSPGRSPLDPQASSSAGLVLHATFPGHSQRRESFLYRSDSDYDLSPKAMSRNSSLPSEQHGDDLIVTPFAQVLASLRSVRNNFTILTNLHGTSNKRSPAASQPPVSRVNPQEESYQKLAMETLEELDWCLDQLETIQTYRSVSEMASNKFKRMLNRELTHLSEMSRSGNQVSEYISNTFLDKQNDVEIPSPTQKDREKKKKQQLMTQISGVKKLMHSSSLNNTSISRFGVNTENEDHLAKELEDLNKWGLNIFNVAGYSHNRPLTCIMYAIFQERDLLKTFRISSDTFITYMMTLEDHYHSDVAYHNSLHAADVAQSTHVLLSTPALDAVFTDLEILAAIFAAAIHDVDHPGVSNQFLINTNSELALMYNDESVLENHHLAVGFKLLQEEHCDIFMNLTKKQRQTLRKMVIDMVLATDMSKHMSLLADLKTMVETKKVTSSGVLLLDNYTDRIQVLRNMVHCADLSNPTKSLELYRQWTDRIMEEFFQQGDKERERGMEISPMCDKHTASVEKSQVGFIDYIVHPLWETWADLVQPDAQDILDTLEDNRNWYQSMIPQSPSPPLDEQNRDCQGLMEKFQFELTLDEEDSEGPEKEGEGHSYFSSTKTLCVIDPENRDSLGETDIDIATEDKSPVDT
Sequence of Lysosomal acid glucosylceramidase (Homo sapiens) (P04062 whole entry, looked up): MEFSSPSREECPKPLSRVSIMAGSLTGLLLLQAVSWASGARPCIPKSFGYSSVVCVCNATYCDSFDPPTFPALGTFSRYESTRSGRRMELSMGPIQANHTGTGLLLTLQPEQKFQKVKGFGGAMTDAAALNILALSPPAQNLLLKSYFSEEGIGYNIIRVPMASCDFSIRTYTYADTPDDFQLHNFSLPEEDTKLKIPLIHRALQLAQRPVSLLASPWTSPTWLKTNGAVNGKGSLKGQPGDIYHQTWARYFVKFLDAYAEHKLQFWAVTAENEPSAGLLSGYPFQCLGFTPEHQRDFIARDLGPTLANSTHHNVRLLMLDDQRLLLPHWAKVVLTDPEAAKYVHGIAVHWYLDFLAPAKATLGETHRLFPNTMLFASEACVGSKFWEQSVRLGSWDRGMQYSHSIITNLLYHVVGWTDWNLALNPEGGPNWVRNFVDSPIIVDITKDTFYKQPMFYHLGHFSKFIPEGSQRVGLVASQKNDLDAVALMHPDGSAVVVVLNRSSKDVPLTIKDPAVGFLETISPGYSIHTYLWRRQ
Sequence of Cytochrome P450 2D6 (Homo sapiens) (P10635 whole entry, looked up): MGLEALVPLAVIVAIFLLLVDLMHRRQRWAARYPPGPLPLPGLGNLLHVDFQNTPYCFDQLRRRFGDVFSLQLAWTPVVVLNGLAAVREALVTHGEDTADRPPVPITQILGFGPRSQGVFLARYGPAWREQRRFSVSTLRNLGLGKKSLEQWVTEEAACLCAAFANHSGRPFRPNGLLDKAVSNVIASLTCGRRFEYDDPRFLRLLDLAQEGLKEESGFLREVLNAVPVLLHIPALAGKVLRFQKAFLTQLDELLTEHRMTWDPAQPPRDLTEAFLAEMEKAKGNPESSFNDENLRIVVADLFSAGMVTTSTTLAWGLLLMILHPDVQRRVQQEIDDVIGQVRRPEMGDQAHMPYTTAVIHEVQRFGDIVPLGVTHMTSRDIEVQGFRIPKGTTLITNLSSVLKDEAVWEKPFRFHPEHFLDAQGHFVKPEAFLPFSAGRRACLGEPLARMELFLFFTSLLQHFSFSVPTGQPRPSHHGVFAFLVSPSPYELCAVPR
Sequence of Cytochrome P450 2C19 (Homo sapiens) (P33261 whole entry, looked up): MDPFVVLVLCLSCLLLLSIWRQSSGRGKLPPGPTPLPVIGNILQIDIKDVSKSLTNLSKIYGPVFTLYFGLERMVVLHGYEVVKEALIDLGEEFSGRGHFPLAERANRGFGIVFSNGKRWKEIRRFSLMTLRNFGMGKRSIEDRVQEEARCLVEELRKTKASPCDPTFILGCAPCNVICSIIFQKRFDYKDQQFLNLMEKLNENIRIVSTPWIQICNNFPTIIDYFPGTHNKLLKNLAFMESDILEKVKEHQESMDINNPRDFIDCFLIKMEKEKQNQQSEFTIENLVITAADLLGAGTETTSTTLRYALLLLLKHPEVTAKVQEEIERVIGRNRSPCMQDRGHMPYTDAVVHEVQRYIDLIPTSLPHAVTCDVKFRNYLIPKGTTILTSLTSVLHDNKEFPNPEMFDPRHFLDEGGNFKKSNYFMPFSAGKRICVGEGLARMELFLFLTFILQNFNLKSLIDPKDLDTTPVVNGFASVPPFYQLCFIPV
Sequence of Cytochrome P450 2C9 (Homo sapiens) (P11712 whole entry, looked up): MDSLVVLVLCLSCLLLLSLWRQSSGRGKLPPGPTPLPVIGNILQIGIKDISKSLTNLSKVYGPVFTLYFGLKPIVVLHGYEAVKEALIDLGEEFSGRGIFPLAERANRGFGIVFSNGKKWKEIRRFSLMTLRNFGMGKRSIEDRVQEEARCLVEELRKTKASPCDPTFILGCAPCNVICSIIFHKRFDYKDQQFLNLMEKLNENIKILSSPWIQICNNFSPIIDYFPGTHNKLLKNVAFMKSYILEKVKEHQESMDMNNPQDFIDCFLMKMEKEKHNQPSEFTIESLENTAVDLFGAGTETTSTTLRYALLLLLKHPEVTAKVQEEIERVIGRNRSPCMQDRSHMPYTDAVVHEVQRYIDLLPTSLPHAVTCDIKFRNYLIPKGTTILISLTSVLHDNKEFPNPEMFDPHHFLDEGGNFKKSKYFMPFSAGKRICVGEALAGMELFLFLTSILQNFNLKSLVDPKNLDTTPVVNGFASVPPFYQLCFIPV

N#Cc1cccc(NC(=O)N2CC3(CCN(C(=O)c4cc(C(F)(F)F)cc(C(F)(F)F)c4)CC3)C2)c1
inactive: Potency [1] > 11.4 µM | activity change, negative = inhibition [2] -13.9% | activity, negative = inhibition [4] -7.2% | Potency [5] > 46 µM | Potency [6] | Potency [7] | Potency [8] | activity change, negative = inhibition [10] -0.946% | outcome [11]
active: Potency [3] 12.6 µM | Potency [9] 631 nM
14%: max response [10, 21]
14.4%: max response [10, 22]

Cn1cccc1C(=O)N1CCC2(CCN(Cc3ccccc3)CC2)CC1
active: Potency [12] 7.94 µM
22.8%: max response [10, 22]
16.4%: max response [10, 21]
inactive: Potency [1] > 11.4 µM | activity change, negative = inhibition [2] -1.12% | Potency [3] | activity, negative = inhibition [4] 4.92% | Potency [5] > 46 µM | Potency [6] | Potency [7] | activity change, negative = inhibition [10] 4.86% | outcome [11]

Cc1ccccc1-c1cncnc1NC1CCNCC1
16%: max response [10, 22]
inactive: Potency [1] > 11.4 µM | activity change, negative = inhibition [2] 11.7% | activity change, negative = inhibition [13] -1.26% | activity, negative = inhibition [4] 20.9% | Potency [14] > 46 µM | Potency [5] > 46 µM | Potency [6] | Potency [7] | Potency [8] | Potency [15] | outcome [16] | activity change, negative = inhibition [10] 3.19% | Potency [17] | outcome [11]
12.9%: max response [10, 21]

COCC(=O)N1CCC2(CCCN(c3ncccn3)C2)CC1
9.8%: max response [10, 21]
21.8%: max response [10, 22]
inactive: Potency [1] > 11.4 µM | activity change, negative = inhibition [2] -5.71% | Potency [3] | activity, negative = inhibition [4] -7.69% | Potency [5] > 46 µM | Potency [6] | Potency [7] | activation [18] 11.9% | activity change, negative = inhibition [10] 7.95% | outcome [11]

O=C(c1ccncc1)N1CCC2(CCCN(Cc3ccncc3)C2)CC1
1.67%: max response [10, 21]
active: Potency [3] 6.31 µM | Potency [19] 5.01 µM | Potency [12] 6.31 µM
8.27%: max response [10, 22]
inactive: Potency [1] > 11.4 µM | activity change, negative = inhibition [2] -5.21% | activity, negative = inhibition [4] 4.83% | Potency [5] > 46 µM | Potency [7] | Potency [8] | activation [18] 2.4% | activity change, negative = inhibition [10] 2.08% | outcome [11]

O=C(c1csnn1)N1CCC2(CCCN(Cc3ccccc3)C2)CC1
18%: max response [10, 22]
active: Potency [12] 1.26 µM
10.8%: max response [10, 21]
inactive: Potency [1] > 11.4 µM | activity change, negative = inhibition [2] 9.34% | Potency [3] | activity, negative = inhibition [4] -5.61% | Potency [5] > 46 µM | Potency [6] | Potency [7] | activity change, negative = inhibition [10] 3.37% | outcome [11]

O=C(c1cccc(F)c1)N1CCC2(CCN(Cc3nccs3)CC2)CC1
inactive: Potency [1] > 11.4 µM | activity change, negative = inhibition [2] -8.17% | activity, negative = inhibition [4] -0.835% | Potency [5] > 46 µM | Potency [20] | activity change, negative = inhibition [10] 6.34% | outcome [11]
8.7%: max response [10, 21]
20.4%: max response [10, 22]
active: Potency [3] 1.58 µM | Potency [8] 15.8 µM | Potency [9] 1580 nM

From PubChem BioAssay (NCATS)
